According to PubChem BioAssay (NCATS):
Values without a mark were called inactive. Records with an inconclusive call do not appear. Calls of active or inactive are those of the source. Unless noted, calls follow the shape of the dose curve; as a rule, active = well fitted curve in the direction sought with a large enough effect; inconclusive = small, poorly fitted or top-dose-only effect, or another doubt; inactive = no such curve, though single readings can be large; an effect the other way counts as inactive or inconclusive.

Target: Guanine nucleotide-binding protein G(i) subunit alpha-1 (Homo sapiens) (UniProt P63096)
Assay: qHTS Assay for Inhibitors of RGS12 GoLoco Motif Activity (Green Fluorophore) (AID 879);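 also: 0% = labeled peptide with Gαi1 and full inhibition = labeled peptide alone without protein; negative values mean loss of peptide binding seen as reduced polarization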
Details: Galphai1/FITC-RGS12 GoLoco peptide, fluorescence polarization; series mostly up to 57.1 µM; activity, negative = inhibition: at the top concentration
Method in brief: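 A drop in FITC polarization marked displacement of the FITC-tagged RGS12 GoLoco peptide (10 nM) from Gαi1 (50 nM). Compounds were incubated 10 min at room temperature in Tris pH 7.5 buffer containing 150 mM NaCl, 0.1 mM GDP and 0.05% NP40; unlabeled peptide titration served as control.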

Guanine nucleotide-binding protein G(i) subunit alpha-1 (Homo sapiens), sequence (P63096 whole entry, looked up): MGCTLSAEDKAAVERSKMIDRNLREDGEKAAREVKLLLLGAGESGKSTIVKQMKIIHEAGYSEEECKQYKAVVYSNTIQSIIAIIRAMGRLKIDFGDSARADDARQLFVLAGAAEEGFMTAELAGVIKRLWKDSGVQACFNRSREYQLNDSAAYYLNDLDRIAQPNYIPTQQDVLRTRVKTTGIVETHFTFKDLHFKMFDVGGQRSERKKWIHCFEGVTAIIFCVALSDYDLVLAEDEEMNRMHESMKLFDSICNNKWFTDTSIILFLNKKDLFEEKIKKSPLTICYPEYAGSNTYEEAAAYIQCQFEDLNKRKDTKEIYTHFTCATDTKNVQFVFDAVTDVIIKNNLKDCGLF

Structure (SMILES) | activity, negative = inhibition [%]
CC[C@]1(O)C[C@H]2CN(CCc3c([nH]c4ccccc34)[C@](C(=O)OC)(c3cc4c(cc3OC)N(C)[C@@H]3[C@](O)(C(=O)OC)[C@H](OC(C)=O)[C@]5(CC)C=CCN6CC[C@]43[C@@H]65)C2)C1 | 11.1
CN1CCc2cc(O)c(O)cc2[C@H](c2ccccc2)C1 | -11
O=C(/C=C\c1ccc(O)cc1)c1ccc(O)cc1O | 16.7
FC(F)(F)c1cc(CO[C@@H]2CCCN[C@H]2c2ccccc2)cc(C(F)(F)F)c1 | 3.17

Test system: not listed separately
Assay: qHTS Assay for Identification of Small Molecule Agonists for Hypoxia Response Element Signaling Pathway (AID 914; active = well fitted activation curve with a large enough effect in the signal ratio, with a control signal flat, not every such curve was filed as active; the % refers to the signal ratio; also: potency is read from the fitted curve at half-maximal effect; as to activation: % of control where 0% means no effect)
Details: ME-180 (cervical carcinoma) HRE-bla reporter, beta-lactamase ratio, CoCl2, 17 h; activation: hits give high values
Method in brief: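 HRE-bla ME-180 cells, overnight plating in Opti-MEM with 0.5% dialyzed FBS; cpd titration + EC50 CoCl2, 17 h, 37 degrees Celsius; CCF4 2.5 h RT; 460/530 nm ratio; AC50.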

Structure (SMILES) | activation [%] | Potency
Cc1ccc(OCc2nnc(NC(=O)c3ccco3)s2)c(C)c1 | -11.9 | 
O=C(O)C1CC=CCC1C(=O)N1CCN(c2nc(-c3ccccc3)c3ccccc3n2)CC1 (centres undefined) |  | 3.98 µM (active)
OC1(C2(O)CC(c3ccccc3)ON2)CCCCC1 (centres undefined) | -4.48 | 
COCCCNc1nc2c(c(=O)[nH]c(=O)n2C)n1CC(O)COc1ccccc1 (centres undefined) | -6.56 | 
CSc1ccccc1NC(=O)c1c(Br)cnn1C | 27.6 | 
O=C(NC1(C(F)(F)F)C(=O)Nc2c1c(=O)[nH]c(=O)n2Cc1ccco1)C1CCCCC1 (centres undefined) | -5.1 | 
C=CCn1c(=S)[nH]c2nc3c(cc2c1=O)COC(C)(C)C3 | -5.87 | 
CCOC(=O)C1/C(=N\O)CC(C)(O)C(C(=O)OCC)C1c1ccc(OC)c(OC)c1 (centres undefined) |  | 0.794 µM (active)
COc1ccc(NC(=O)CSC2=C(C#N)C(c3ccco3)C3=C(CCCC3=O)N2)c(OC)c1 (centres undefined) | -27.4 | 
Cc1cc(C)c(-n2c(O)c(C=NCCN3CCOCC3)c(=O)[nH]c2=O)c(C)c1 | -6.53 | 
CCOC(=O)c1c(-c2cccs2)csc1NC(=O)c1ccncc1 |  | 6.31 µM (active)

Target: Pyruvate kinase (Leishmania mexicana) (UniProt Q27686)
Assay: qHTS Validation Assay for Inhibitors of Leishmania Mexicana Pyruvate Kinase (AID 945); also: potency is read from the fitted curve at half-maximal effect;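 as to activity change, negative = inhibition: 0% = DMSO only neutral control wells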
Details: purified L. mexicana pyruvate kinase, enzyme activity, E451W mutant enzyme; series mostly up to 57.5 µM; activity change, negative = inhibition: at the top concentration
Method in brief: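 Luminescent ATP detection (PKLight) after a 1 h room-temperature reaction of 0.2 nM LmPYK E451W mutant with 0.5 mM PEP and 0.1 mM ADP at pH 7.2. Activity is normalized to DMSO-only control wells.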

Pyruvate kinase (Leishmania mexicana), sequence (Q27686 2-499 E452W): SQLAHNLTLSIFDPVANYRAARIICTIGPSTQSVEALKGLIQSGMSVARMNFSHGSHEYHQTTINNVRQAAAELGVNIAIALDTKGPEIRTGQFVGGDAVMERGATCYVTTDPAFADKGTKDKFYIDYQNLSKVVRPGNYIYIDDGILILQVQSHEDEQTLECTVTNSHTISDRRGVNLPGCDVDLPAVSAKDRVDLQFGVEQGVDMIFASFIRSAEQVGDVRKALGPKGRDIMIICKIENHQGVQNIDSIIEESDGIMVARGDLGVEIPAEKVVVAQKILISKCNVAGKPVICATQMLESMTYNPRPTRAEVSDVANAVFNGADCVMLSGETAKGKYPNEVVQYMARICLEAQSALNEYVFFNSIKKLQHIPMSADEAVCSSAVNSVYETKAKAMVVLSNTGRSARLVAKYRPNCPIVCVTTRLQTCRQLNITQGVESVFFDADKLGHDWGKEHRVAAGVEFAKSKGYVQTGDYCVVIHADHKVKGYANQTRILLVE

Structure (SMILES) | activity change, negative = inhibition [%] | Potency
CC[C@]1(O)C[C@H]2CN(CCc3c([nH]c4ccccc34)[C@](C(=O)OC)(c3cc4c(cc3OC)N(C)[C@@H]3[C@](O)(C(=O)OC)[C@H](OC(C)=O)[C@]5(CC)C=CCN6CC[C@]43[C@@H]65)C2)C1 | -1.36 | 
CN1CCc2cc(O)c(O)cc2[C@H](c2ccccc2)C1 | -13.3 | 
O=C(/C=C\c1ccc(O)cc1)c1ccc(O)cc1O |  | 12.6 µM (active)
FC(F)(F)c1cc(CO[C@@H]2CCCN[C@H]2c2ccccc2)cc(C(F)(F)F)c1 | -6.69 | 
